{
  "source": "PubChem BioAssay AID488969",
  "about": "(Vanderbilt High Throughput Screening Facility, 2010)",
  "note": "The full ranking holds about 110,000 compounds; the median of “z-score” is about -0.1, and the highest 2% start at about 2. What follows is part of a selection rich in the highest values, with near analogues and random picks from the rest. Calls of active or inactive are those of the source.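 How the source made its calls: active means z-score in the third read window above 3 or below -3; inactive means the rest.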",
  "data": [
    {"molecular_target": "Metabotropic glutamate receptor 8 (Rattus norvegicus) (UniProt P70579)", "sequence (P70579 whole entry, looked up)": "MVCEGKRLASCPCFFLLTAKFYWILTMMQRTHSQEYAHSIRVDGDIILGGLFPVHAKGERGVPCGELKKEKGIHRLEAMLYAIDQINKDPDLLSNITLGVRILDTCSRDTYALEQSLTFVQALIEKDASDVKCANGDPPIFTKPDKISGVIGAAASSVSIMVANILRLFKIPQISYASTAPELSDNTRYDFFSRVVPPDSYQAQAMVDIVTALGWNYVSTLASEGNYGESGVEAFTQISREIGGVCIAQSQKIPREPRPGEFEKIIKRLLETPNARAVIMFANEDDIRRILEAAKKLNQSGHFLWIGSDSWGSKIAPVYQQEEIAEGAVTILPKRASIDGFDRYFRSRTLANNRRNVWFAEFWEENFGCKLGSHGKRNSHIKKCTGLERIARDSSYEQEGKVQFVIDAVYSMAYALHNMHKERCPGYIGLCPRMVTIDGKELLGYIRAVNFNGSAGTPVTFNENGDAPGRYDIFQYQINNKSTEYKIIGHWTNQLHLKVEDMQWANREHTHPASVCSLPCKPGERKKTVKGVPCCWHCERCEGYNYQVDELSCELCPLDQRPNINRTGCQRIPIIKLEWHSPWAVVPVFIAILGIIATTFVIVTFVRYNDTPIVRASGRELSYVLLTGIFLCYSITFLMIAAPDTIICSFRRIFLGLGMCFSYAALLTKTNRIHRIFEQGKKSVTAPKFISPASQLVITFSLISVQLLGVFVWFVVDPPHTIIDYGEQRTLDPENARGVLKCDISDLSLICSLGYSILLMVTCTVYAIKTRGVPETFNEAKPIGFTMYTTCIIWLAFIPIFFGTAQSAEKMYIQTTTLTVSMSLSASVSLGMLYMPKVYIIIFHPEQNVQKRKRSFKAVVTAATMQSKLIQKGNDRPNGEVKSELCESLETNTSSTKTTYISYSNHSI", "assay": "mGluR8 Gi/Go-coupled signaling modulation – cell-based, rat, thallium flux, HTS, primary screen (AID 488969)", "conditions": "HEK293 rat mGluR8, GIRK (G protein-gated inwardly rectifying potassium channel) thallium flux, FluoZin2; at 10 µM; stronger effect = higher value; submaximal glutamate (EC20) added with thallium", "values": [
      {"smiles": "O=C1OCCC1Sc1nnc(-c2ccc(Cl)cc2)n1Cc1ccccc1", "note": "(stereo not drawn)", "z-score": -0.478},
      {"smiles": "Cc1ccccc1NS(=O)(=O)c1ccc(OCCNS(C)(=O)=O)cc1", "z-score": -0.0428},
      {"smiles": "CCCCNc1c2c(nc3c(-c4ccccc4)c(C)nn13)CCC2", "z-score": -0.294},
      {"smiles": "CC(C)(C)S(=O)(=O)c1ccc(S(=O)(=O)C(C)(C)C)s1", "z-score": 2.32},
      {"smiles": "CC1=NN(C(N)=S)C(=O)C1N=Nc1ccc(C)cc1C", "note": "(stereo not drawn)", "z-score": "13.2 (active)"},
      {"smiles": "C=CCNC(=O)C(=O)N/N=C/c1ccco1", "z-score": 0.424},
      {"smiles": "N#Cc1c(/N=C/c2cc3ccccc3s2)sc2c1CCC2", "z-score": -0.0332},
      {"smiles": "Cc1cc(/C=C2/C(=O)NN(c3ccccc3)C2=O)c(C)n1-c1cccc(O)c1", "z-score": -0.338},
      {"smiles": "c1ccc(CN2CCOCC2)cc1", "z-score": 0.378},
      {"smiles": "CC(=O)c1ccc(OC(=O)N(c2ccccc2)c2ccccc2)cc1", "z-score": 2.99},
      {"smiles": "COc1ccc(C2CC(=O)C=C(NCCC(C)C)C2)cc1", "note": "(stereo not drawn)", "z-score": 0.226},
      {"smiles": "CN1CCN(Cc2cccc(Oc3ccc(Cl)cc3)c2)CC1", "z-score": "4 (active)"},
      {"smiles": "Cc1cc(/C=C2\\SC(=S)NC2=O)c(C)n1C", "z-score": -0.121},
      {"smiles": "COCCCNS(=O)(=O)c1ccc(OC)c(Cl)c1Cl", "z-score": 0.284},
      {"smiles": "COc1cc(NC(=O)c2ccc(-c3ccc(Br)cc3)o2)ccc1NC(=O)C(C)C", "z-score": 0.116},
      {"smiles": "CCOc1cc(C2C(C#N)=C(N)OC(C)=C2C(C)=O)cc(Br)c1O", "note": "(stereo not drawn)", "z-score": -1.08},
      {"smiles": "O=C(NCCc1ccccc1F)/C(=C/c1cccnc1)NC(=O)c1ccccc1", "z-score": 0.0991},
      {"smiles": "O=C(Cc1ccc([N+](=O)[O-])cc1)Nc1nnc(C2CC2)s1", "z-score": 1.17},
      {"smiles": "Cc1cc(Oc2ccc3ccccc3c2)nc(SCC(=O)c2ccccc2)n1", "z-score": -0.14},
      {"smiles": "CC(=O)c1cc2c(cc1NC(=O)CCC1CCCC1)OCO2", "z-score": 0.181},
      {"smiles": "CC12CCC(C(=O)Nc3ccc(SC(F)F)cc3)(CC1=O)C2(C)C", "note": "(stereo not drawn)", "z-score": 0.519},
      {"smiles": "CC(C)CNC(=O)c1ccccc1NC(=O)Nc1ccccc1", "z-score": 0.337},
      {"smiles": "N#Cc1c(-c2cccnc2)c2c([nH]c1=S)CCCC2", "z-score": -0.285},
      {"smiles": "CCC(C)N=C1SCC(C)(/C=N/O)S1", "note": "(stereo not drawn)", "z-score": -0.0708},
      {"smiles": "C=CCNC(=O)C1CC(=O)N(c2ccc(OCC(=O)Nc3ccc(C)cc3)cc2)C1", "note": "(stereo not drawn)", "z-score": 0.104},
      {"smiles": "Cc1ccc(NC(=O)COC(=O)c2ccccc2Nc2ccccc2)cc1", "z-score": -0.179},
      {"smiles": "CCOc1ccc(CN(Cc2ccco2)S(=O)(=O)c2ccc(-n3cnnn3)c(OC)c2)cc1", "z-score": 2.75},
      {"smiles": "COc1ccc(N2CCSC2C(=O)NN)cc1", "note": "(stereo not drawn)", "z-score": 2.09},
      {"smiles": "COc1ccc(C(C[N+](=O)[O-])c2c(C)[nH]c3ccccc23)cc1OC", "note": "(stereo not drawn)", "z-score": -2.31},
      {"smiles": "CCCCNC(=O)/C=C/c1cccs1", "z-score": -0.364},
      {"smiles": "CCOC(=O)c1c(NC(=O)c2ccccc2N(C)S(=O)(=O)c2ccccc2)sc2c1CCCC2", "z-score": -0.168},
      {"smiles": "CCOC(=O)C1=C(NC(=S)NC(=O)c2ccccc2)c2ccccc2CC1C(C)C", "note": "(stereo not drawn)", "z-score": "3.46 (active)"},
      {"smiles": "Cc1oc(-c2ccccc2)nc1CC(=O)O", "z-score": -0.979},
      {"smiles": "CCCCOc1ccc(-c2nc(=S)[nH][nH]2)cc1", "z-score": 0.294},
      {"smiles": "COc1cc(NC(=O)C2CCCO2)c(OC)cc1Cl", "note": "(stereo not drawn)", "z-score": -0.106},
      {"smiles": "CCOC(=O)c1sc(/N=C/c2c(C)[nH]n(-c3ccccc3)c2=O)c(C#N)c1C", "z-score": -0.156},
      {"smiles": "CCCCn1c(O)c(N=NC(=O)Cn2c(C(F)(F)F)nc3ccccc32)c2ccccc21", "z-score": 0.194},
      {"smiles": "CCOC(=O)c1c(C)[nH]c(C(=O)COC(=O)CNC(=O)c2ccc(Cl)cc2Cl)c1C", "z-score": -0.202},
      {"smiles": "COCCNC(=O)Cn1ncc2ccsc2c1=O", "z-score": 2.25},
      {"smiles": "O=C(NCC1CCCO1)c1c(O)c2c([nH]c1=O)CCCC2", "note": "(stereo not drawn)", "z-score": 2.44},
      {"smiles": "Cn1cccc1Cc1nnc(SCC(=O)N2CCCCCC2)n1-c1ccc(F)cc1", "z-score": 2.24},
      {"smiles": "CCN(CC)CCCNC(=O)c1ccc(Cl)c(S(=O)(=O)Nc2ccccc2OC)c1", "z-score": -0.0127},
      {"smiles": "COc1ccc(CCNC(=O)Cc2cc(OC)c(OC)cc2[N+](=O)[O-])cc1OC", "z-score": -0.376},
      {"smiles": "COc1ccc(C(=O)N(NC(=O)Oc2ccccc2)C(C)(C)C)cc1", "z-score": 0.485},
      {"smiles": "CN(C1CCCCC1)S(=O)(=O)c1ccc(S(=O)(=O)N2CCN(CCC#N)CC2)cc1", "z-score": 0.242},
      {"smiles": "C=CCc1c(C)nc(C)nc1N/N=C/c1ccccc1", "z-score": -0.683},
      {"smiles": "c1ccc(CNc2nc(-c3cccs3)nc3ccccc23)cc1", "z-score": 0.32},
      {"smiles": "CCSc1nc(N)c(C#N)c(-c2ccco2)c1C#N", "z-score": -0.377},
      {"smiles": "O=C(NCc1ccccc1)C(=O)Nc1nc(C23CC4CC(CC(C4)C2)C3)cs1", "z-score": "3.44 (active)"},
      {"smiles": "Cc1cc(C(=O)NC(C)c2ccc3c(c2)OCO3)cs1", "note": "(stereo not drawn)", "z-score": 0.0632},
      {"smiles": "O=C(CSc1nncs1)NCc1ccc2c(c1)OCO2", "z-score": -0.652},
      {"smiles": "N#Cc1cnn(Cc2ccccc2)c1N", "z-score": -0.318},
      {"smiles": "CC(=O)Nc1ccccc1C(=O)N1CCc2ccccc21", "z-score": 1.03},
      {"smiles": "CCC(=O)Nc1nnc(SCc2ccc(F)cc2)s1", "z-score": -0.00764},
      {"smiles": "CNC(=O)c1sc(-c2ccccc2)nc1C", "z-score": -0.396},
      {"smiles": "Cc1cccc(-n2ncc3c(NCCCO)ncnc32)c1", "z-score": 0.607},
      {"smiles": "COc1cc(NC(=O)COc2cccc(OC)c2)cc(OC)c1", "z-score": 0.638},
      {"smiles": "C/C(=N\\NC(=O)c1ccc(C)cc1C)c1ccc(-n2ccnc2)cc1", "z-score": -0.0942},
      {"smiles": "CCC1=NN(C(=O)c2ccc(C)cc2)C(O)(c2ccc(Br)cc2)C1", "note": "(stereo not drawn)", "z-score": 0.175},
      {"smiles": "CCc1cc2cc(C(=O)Nc3ccc(F)cc3)sc2s1", "z-score": -0.0494},
      {"smiles": "O=C(Nc1ccccc1)c1ccc(CSc2ccccn2)cc1", "z-score": -0.0973},
      {"smiles": "CNC(=S)SCCOc1ccc(C)cc1", "z-score": "6.37 (active)"},
      {"smiles": "Clc1ccc(N=c2ssnc2Cl)cc1", "z-score": -0.0573},
      {"smiles": "CCOc1cc(-c2cc(-c3ccc(C)cc3)nc(N)c2C#N)ccc1O", "z-score": -0.244},
      {"smiles": "O=c1/c(=C/c2ccccn2)sc2nc3ccccc3n12", "z-score": 0.539},
      {"smiles": "CCc1ccc2c(c1)C1(NN=C(c3cccc4ccccc34)S1)C(=O)N2", "note": "(stereo not drawn)", "z-score": "4.02 (active)"},
      {"smiles": "COc1ccc(S(=O)(=O)N(CCN2CCOCC2)Cc2cc(OC)ccc2OC)cc1", "z-score": -0.389},
      {"smiles": "CCOC(=O)c1cc2c(nc1NC(=S)NCc1ccccc1)CCCC2", "z-score": 2.16}
    ]}
  ]
}
